Assay results reported in the supplement of paper PMC10077471.
In all, about 1,900 compounds were measured (“excess over highest single agent (ExcessHSA) synergy score, 6x6 matrix”: median about -83, lowest 2% from about -370 on). Many of the other results were omitted from the sample, so the lowest values are more common in it than they were.

System: NCI-H446
Test: excess over highest single agent (ExcessHSA) synergy score, 6x6 matrix; higher = less synergy (more negative = stronger synergy)
Settings: 72 h; CellTiter-Glo viability

**Q.** Which “excess over highest single agent” value does the source give for `Cc1c(CCOc2ccc(C(=O)O)cc2)c2cc(Cl)ccc2n1C(c1ccccc1)c1ccccc1` + Cc1sc2c(c1C)C(c1ccc(Cl)cc1)=N[C@@H](CC(=O)OC(C)(C)C)c1nnc(C)n1-2 [NCGC00250412-19] here?
**A.** Its value is -12.

**Q.** How did the “excess over highest single agent” value turn out when `CC(C)(N)C(=O)N[C@H](COCc1ccccc1)C(=O)N1CCC2(CC1)CN(S(C)(=O)=O)c1ccccc12` + Cc1sc2c(c1C)C(c1ccc(Cl)cc1)=N[C@@H](CC(=O)OC(C)(C)C)c1nnc(C)n1-2 [NCGC00250412-19] was run?
**A.** Its value is -36.

**Q.** `CC(=O)O[C@@]12CO[C@@H]1C[C@H](O)[C@@]1(C)C(=O)[C@H](O)C3=C(C)[C@@H](OC(=O)[C@H](O)[C@@H](NC(=O)OC(C)(C)C)c4ccccc4)C[C@@](O)([C@@H](OC(=O)c4ccccc4)[C@H]21)C3(C)C` + Cc1sc2c(c1C)C(c1ccc(Cl)cc1)=N[C@@H](CC(=O)OC(C)(C)C)c1nnc(C)n1-2 [NCGC00250412-19] was tested. Which “excess over highest single agent” value did it give?
**A.** The value was -135.

**Q.** With `Cc1ccccc1C(C(=O)NC1CCCCC1)N(C(=O)CNc1ccc(C#N)cc1)c1cccc(F)c1` (centres undefined) + Cc1sc2c(c1C)C(c1ccc(Cl)cc1)=N[C@@H](CC(=O)OC(C)(C)C)c1nnc(C)n1-2 [NCGC00250412-19] as the molecule, how does the “excess over highest single agent” value read?
**A.** Its value is -209.

**Q.** Which “excess over highest single agent” value does the source give for `CO[C@H]1C(=O)[C@]2(C)[C@@H](OC)C[C@H]3OC[C@@]3(OC(C)=O)[C@H]2[C@H](OC(=O)c2ccccc2)[C@]2(O)C[C@H](OC(=O)[C@H](O)[C@@H](NC(=O)OC(C)(C)C)c3ccccc3)C(C)=C1C2(C)C` + Cc1sc2c(c1C)C(c1ccc(Cl)cc1)=N[C@@H](CC(=O)OC(C)(C)C)c1nnc(C)n1-2 [NCGC00250412-19] here?
**A.** Its value is -412.

**Q.** Which “excess over highest single agent” value does the source give for `CN[C@@H]1C[C@H]2O[C@@](C)([C@@H]1OC)n1c3ccccc3c3c4c(c5c6ccccc6n2c5c31)C(=O)N[C@H]4O` + Cc1sc2c(c1C)C(c1ccc(Cl)cc1)=N[C@@H](CC(=O)OC(C)(C)C)c1nnc(C)n1-2 [NCGC00250412-19] here?
**A.** Its value is -378.

**Q.** For `CCc1ccc(C(=O)Nc2cc(CN3CCN(C)CC3)cc(C(F)(F)F)c2)cc1C#Cc1cnc2ccnn2c1` + Cc1sc2c(c1C)C(c1ccc(Cl)cc1)=N[C@@H](CC(=O)OC(C)(C)C)c1nnc(C)n1-2 [NCGC00250412-19], which “excess over highest single agent” value is on record?
**A.** Its value is -7.02.

**Q.** `CC(C)(O)CCc1ccc(OCc2cc(-c3cccc(OC(F)F)c3)c3ncccc3c2)cc1` + Cc1sc2c(c1C)C(c1ccc(Cl)cc1)=N[C@@H](CC(=O)OC(C)(C)C)c1nnc(C)n1-2 [NCGC00250412-19] was tested. Which “excess over highest single agent” value did it give?
**A.** Its value is 48.5.

**Q.** With `COc1ccc2[nH]c([S+]([O-])Cc3ncc(C)c(OC)c3C)nc2c1` (centres undefined) + Cc1sc2c(c1C)C(c1ccc(Cl)cc1)=N[C@@H](CC(=O)OC(C)(C)C)c1nnc(C)n1-2 [NCGC00250412-19] as the molecule, how does the “excess over highest single agent” value read?
**A.** Its value is 45.9.

**Q.** With `O=C(O)C(=O)O.[NH-]C1CCCCC1[NH-].[Pt+2]` (centres undefined) + Cc1sc2c(c1C)C(c1ccc(Cl)cc1)=N[C@@H](CC(=O)OC(C)(C)C)c1nnc(C)n1-2 [NCGC00250412-19] as the molecule, how does the “excess over highest single agent” value read?
**A.** The value was -135.

**Q.** How did the “excess over highest single agent” value turn out when `COc1cc(Oc2ccnc3cc(OC)c(OC)cc23)ccc1NC(=O)NC(C)c1nccs1` (centres undefined) + Cc1sc2c(c1C)C(c1ccc(Cl)cc1)=N[C@@H](CC(=O)OC(C)(C)C)c1nnc(C)n1-2 [NCGC00250412-19] was run?
**A.** Its value is -83.5.

**Q.** `COc1ccc2cc(-c3nc(-c4ccc([S+](C)[O-])cc4)[nH]c3-c3ccncc3)ccc2c1` (centres undefined) + Cc1sc2c(c1C)C(c1ccc(Cl)cc1)=N[C@@H](CC(=O)OC(C)(C)C)c1nnc(C)n1-2 [NCGC00250412-19] was tested. Which “excess over highest single agent” value did it give?
**A.** The value was -100.

**Q.** How did the “excess over highest single agent” value turn out when `CN(C)c1ccc(C(=O)NCCCCCCC(=O)NO)cc1` + Cc1sc2c(c1C)C(c1ccc(Cl)cc1)=N[C@@H](CC(=O)OC(C)(C)C)c1nnc(C)n1-2 [NCGC00250412-19] was run?
**A.** The value was -250.

**Q.** Which “excess over highest single agent” value does the source give for `COc1nccc(-c2c(-c3ccc(F)cc3)ncn2C2CCNCC2)n1` + Cc1sc2c(c1C)C(c1ccc(Cl)cc1)=N[C@@H](CC(=O)OC(C)(C)C)c1nnc(C)n1-2 [NCGC00250412-19] here?
**A.** Its value is -55.9.

**Q.** With `CO[C@@H]1[C@H](N(C)C(=O)c2ccccc2)C[C@H]2O[C@]1(C)n1c3ccccc3c3c4c(c5c6ccccc6n2c5c31)C(=O)NC4` + Cc1sc2c(c1C)C(c1ccc(Cl)cc1)=N[C@@H](CC(=O)OC(C)(C)C)c1nnc(C)n1-2 [NCGC00250412-19] as the molecule, how does the “excess over highest single agent” value read?
**A.** Its value is -207.

**Q.** For `COc1cccc2c1[C@]13CCN(CC4CC4)[C@H](C2)[C@]1(OC)CCC(=O)C3` + Cc1sc2c(c1C)C(c1ccc(Cl)cc1)=N[C@@H](CC(=O)OC(C)(C)C)c1nnc(C)n1-2 [NCGC00250412-19], which “excess over highest single agent” value is on record?
**A.** The value was -55.

**Q.** Which “excess over highest single agent” value does the source give for `C[N+](C)([O-])CCNc1ccc(NCC[N+](C)(C)[O-])c2c1C(=O)c1c(O)ccc(O)c1C2=O` + Cc1sc2c(c1C)C(c1ccc(Cl)cc1)=N[C@@H](CC(=O)OC(C)(C)C)c1nnc(C)n1-2 [NCGC00250412-19] here?
**A.** The value was -286.

**Q.** How did the “excess over highest single agent” value turn out when `CCN(CC)CCOc1ccc(Nc2ncc3cc(-c4c(Cl)cccc4Cl)c(=O)n(C)c3n2)cc1` + Cc1sc2c(c1C)C(c1ccc(Cl)cc1)=N[C@@H](CC(=O)OC(C)(C)C)c1nnc(C)n1-2 [NCGC00250412-19] was run?
**A.** Its value is -126.

**Q.** Which “excess over highest single agent” value does the source give for `COc1cccc2c1C(=O)c1c(O)c3c(c(O)c1C2=O)C[C@@](O)(C(=O)CO)C[C@@H]3O[C@H]1C[C@H](N)[C@@H](O)[C@H](C)O1` + Cc1sc2c(c1C)C(c1ccc(Cl)cc1)=N[C@@H](CC(=O)OC(C)(C)C)c1nnc(C)n1-2 [NCGC00250412-19] here?
**A.** The value was -433.

**Q.** Which “excess over highest single agent” value does the source give for `CCn1c(C(=O)N(C2CC2)C2CC2)cc2c3c(ncn3C)c(Nc3cc(C)n(C)n3)nc21` + Cc1sc2c(c1C)C(c1ccc(Cl)cc1)=N[C@@H](CC(=O)OC(C)(C)C)c1nnc(C)n1-2 [NCGC00250412-19] here?
**A.** The value was 76.1.

**Q.** With `COc1c(C)cnc(Cn2cnc3c(Cl)nc(N)nc32)c1C` + Cc1sc2c(c1C)C(c1ccc(Cl)cc1)=N[C@@H](CC(=O)OC(C)(C)C)c1nnc(C)n1-2 [NCGC00250412-19] as the molecule, how does the “excess over highest single agent” value read?
**A.** Its value is -371.

**Q.** How did the “excess over highest single agent” value turn out when `N#C/C(=C(/N)Sc1ccc(N)cc1)c1ccccc1C(F)(F)F` + Cc1sc2c(c1C)C(c1ccc(Cl)cc1)=N[C@@H](CC(=O)OC(C)(C)C)c1nnc(C)n1-2 [NCGC00250412-19] was run?
**A.** The value was -146.

**Q.** `O=C(O)c1ccc(Nc2ncc3c(n2)-c2ccc(Cl)cc2C(c2c(F)cccc2F)=NC3)cc1` + Cc1sc2c(c1C)C(c1ccc(Cl)cc1)=N[C@@H](CC(=O)OC(C)(C)C)c1nnc(C)n1-2 [NCGC00250412-19] was tested. Which “excess over highest single agent” value did it give?
**A.** The value was -157.

**Q.** How did the “excess over highest single agent” value turn out when `CC(C)CC(=O)Nc1n[nH]c2c1CN(C(=O)C1CCN(C)CC1)C2(C)C` + Cc1sc2c(c1C)C(c1ccc(Cl)cc1)=N[C@@H](CC(=O)OC(C)(C)C)c1nnc(C)n1-2 [NCGC00250412-19] was run?
**A.** Its value is -619.

**Q.** How did the “excess over highest single agent” value turn out when `Cc1ccc(NC(=O)c2ccc(CN3CCN(C)CC3)cc2)cc1Nc1nccc(-c2cccnc2)n1` + Cc1sc2c(c1C)C(c1ccc(Cl)cc1)=N[C@@H](CC(=O)OC(C)(C)C)c1nnc(C)n1-2 [NCGC00250412-19] was run?
**A.** Its value is -176.

**Q.** For `CC(=O)O[C@H]1C(=O)[C@@]2(C)[C@H]([C@H](OC(=O)c3ccccc3)[C@]3(O)C[C@H](OC(=O)[C@H](O)[C@@H](NC(=O)c4ccccc4)c4ccccc4)C(C)=C1C3(C)C)[C@]1(OC(C)=O)CO[C@@H]1C[C@@H]2O` + Cc1sc2c(c1C)C(c1ccc(Cl)cc1)=N[C@@H](CC(=O)OC(C)(C)C)c1nnc(C)n1-2 [NCGC00250412-19], which “excess over highest single agent” value is on record?
**A.** The value was -144.

**Q.** For `CC(C)c1ccccc1Cc1cc(C(=O)Nc2ccc(S(=O)(=O)c3ccccc3C(C)(C)C)cc2)c(O)c(O)c1O` + Cc1sc2c(c1C)C(c1ccc(Cl)cc1)=N[C@@H](CC(=O)OC(C)(C)C)c1nnc(C)n1-2 [NCGC00250412-19], which “excess over highest single agent” value is on record?
**A.** Its value is -282.

**Q.** How did the “excess over highest single agent” value turn out when `COc1cccc2c1C(=O)c1c(O)c3c(c(O)c1C2=O)C[C@@](O)(C(=O)CO)C[C@@H]3O[C@H]1C[C@H](N)[C@H](O)[C@H](C)O1` + Cc1sc2c(c1C)C(c1ccc(Cl)cc1)=N[C@@H](CC(=O)OC(C)(C)C)c1nnc(C)n1-2 [NCGC00250412-19] was run?
**A.** Its value is -176.

**Q.** Which “excess over highest single agent” value does the source give for `O=C(NCc1ccccc1)[C@H](Cc1ccccc1)NC(=O)[C@H]1O[C@@H]1C(=O)NCCc1ccc(O)cc1` + Cc1sc2c(c1C)C(c1ccc(Cl)cc1)=N[C@@H](CC(=O)OC(C)(C)C)c1nnc(C)n1-2 [NCGC00250412-19] here?
**A.** The value was -10.6.

**Q.** How did the “excess over highest single agent” value turn out when `COc1cccc2c1C(=O)c1c(O)c3c(c(O)c1C2=O)C[C@@](O)(C(C)=O)C[C@@H]3O[C@H]1C[C@H](N)[C@H](O)[C@H](C)O1` + Cc1sc2c(c1C)C(c1ccc(Cl)cc1)=N[C@@H](CC(=O)OC(C)(C)C)c1nnc(C)n1-2 [NCGC00250412-19] was run?
**A.** Its value is -304.

**Q.** For `CCN1CCN(C(=O)Cc2ccc(Nc3ncc(F)c(Nc4ccc(C(=O)Nc5ccccc5Cl)cc4)n3)cc2)CC1` + Cc1sc2c(c1C)C(c1ccc(Cl)cc1)=N[C@@H](CC(=O)OC(C)(C)C)c1nnc(C)n1-2 [NCGC00250412-19], which “excess over highest single agent” value is on record?
**A.** The value was -388.

**Q.** For `Nc1ccc(C(=O)c2cc3c(ccc4ccccc43)[nH]2)cc1` + Cc1sc2c(c1C)C(c1ccc(Cl)cc1)=N[C@@H](CC(=O)OC(C)(C)C)c1nnc(C)n1-2 [NCGC00250412-19], which “excess over highest single agent” value is on record?
**A.** Its value is -275.

**Q.** How did the “excess over highest single agent” value turn out when `CO[C@@H]1[C@H](N(C)C(=O)c2ccccc2)C[C@H]2O[C@]1(C)n1c3ccccc3c3c4c(c5c6ccccc6n2c5c31)C(=O)NC4=O` + Cc1sc2c(c1C)C(c1ccc(Cl)cc1)=N[C@@H](CC(=O)OC(C)(C)C)c1nnc(C)n1-2 [NCGC00250412-19] was run?
**A.** The value was -113.

**Q.** With `OC[C@@H](O)[C@@H](O)[C@@H](O)CO` + Cc1sc2c(c1C)C(c1ccc(Cl)cc1)=N[C@@H](CC(=O)OC(C)(C)C)c1nnc(C)n1-2 [NCGC00250412-19] as the molecule, how does the “excess over highest single agent” value read?
**A.** Its value is -189.
